Assay results reported in PubChem BioAssay AID651814 (National Center for Advancing Translational Sciences (NCATS), 2012).
About 590 (28%) of roughly 2,100 compounds were called active. Not shown: some 42% with an inconclusive outcome. The list shows a part of the results. Unmarked numbers belong to inactive results. Calls follow the shape of the dose curve; as a rule, active = well fitted inhibition curve with a large enough effect; inconclusive = small, poorly fitted or top-dose-only effect; inactive = flat fitted curve, though single readings scatter.

Target: DNA dC->dU-editing enzyme APOBEC-3F (Homo sapiens) (UniProt Q8IUX4)
Sequence (Q8IUX4 whole entry, looked up): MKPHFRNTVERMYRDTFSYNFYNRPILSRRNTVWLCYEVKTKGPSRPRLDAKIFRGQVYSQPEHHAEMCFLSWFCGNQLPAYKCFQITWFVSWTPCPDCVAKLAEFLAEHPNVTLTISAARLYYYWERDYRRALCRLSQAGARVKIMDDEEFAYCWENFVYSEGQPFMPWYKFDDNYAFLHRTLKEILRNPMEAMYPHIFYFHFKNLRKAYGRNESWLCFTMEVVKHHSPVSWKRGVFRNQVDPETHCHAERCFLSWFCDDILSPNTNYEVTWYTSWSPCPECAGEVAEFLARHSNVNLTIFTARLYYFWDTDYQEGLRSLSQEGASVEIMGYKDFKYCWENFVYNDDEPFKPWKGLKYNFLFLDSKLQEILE
Test: qHTS for inhibitors of Vif-A3F interactions: Cherry picks; also: nearly all actives have a fitted effect of over 70% in size;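 as to max response: % of control where 0% means no effect; active compounds raise eYFP fluorescence by blocking Vif-driven A3F loss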
Details: HeLa A3F-eYFP + Vif (tagged APOBEC3F with the HIV-1 protein that degrades it), eYFP fluorescence, 24 h
Text: The recent discovery and characterization of host restriction factors, which provide a potent defense to invading retroviruses, has provided new targets for antiviral drug development. APOBEC3G (A3G) and APOBEC3F (A3F) are potent cytidine deaminases that block HIV-1 replication; HIV-1 expresses the Vif protein, which counteracts A3G and A3F by binding to them and inducing their proteasomal degradation. The Vif-A3G and Vif-A3F interactions provide two potential targets for development of small molecules which can interfere with the ability of Vif to degrade A3G or A3F. […] To identify inhibitors that can interfere with Vif mediated degradation of A3G and A3F, we have developed Hela cell lines that stably express A3G or A3F tagged with eYFP at the C-terminal end (A3G-eYFP or A3F-eYFP, respectively) and Vif. In the absence of an inhibitor, Vif induces degradation of A3G-eYFP and A3F-eYFP, and the cells are not fluorescent. In the presence of an inhibitor, it is expected that Vif will be unable to degrade A3G-eYFP and/or A3F-eYFP, resulting in an increase in yellow fluorescence. In this assay, Vif A3F was screened against the cherry picks ordered from the MLSMR. NIH Chemical Genomics Center [NCGC] NIH Molecular Libraries Probe Centers Network [MLPCN] MLPCN Grant: MH093245 Assay Submitter (PI): Vinay Pathak, National Cancer Institute
A3F-Vif cells were harvested from T225 flask and resuspended in phenol free OPTI-MEM medium with 5% FBS. Then 5 uL of 140,000 cells/mL resuspended cells was dispensed into each well of low base Aurora COC 1,536-well plates (black walled, clear bottom) using a Multidrop Combi dispenser. After overnight culture at 37 deg C with 5% CO2, a total of 23 nL of compounds at 5 selected concentrations from the NPC or positive control (2 mM stock of MG132) in DMSO was transferred to each well of the assay plate using a pintool (Kalypsys, San Diego, CA), and the plates were further incubated at 37 deg C with 5% CO2 for 24 hours. After that, the plates were measured on Acumen Explorer (TTP Lab Tech). The fluorescence was detected by 488 nm/Ex and […].
Potency is read from the fitted curve at half-maximal effect.

Structure (SMILES)	Potency	max response [%]
CC(C)(C)c1ccc(Cn2c(=O)cnc3ccccc32)cc1	–	-25.6
CCN(C)c1ccc(/C=C/c2ccnc3ccccc23)cc1	13 µM (active)	–
CCN(CC)C(=O)Cn1c(C)c(/C=C/c2cc[n+](C)cc2)c2ccccc21	11.2 µM (active)	–
c1ccc2c(c1)nc(NCC1CCCO1)c1nnnn12 (centres undefined)	–	-11.8
COc1ccc(NS(=O)(=O)c2cc([N+](=O)[O-])ccc2N/N=C/c2c(C)[nH]c3ccccc23)cc1	16.4 µM (active)	–
Cc1[nH]c2ccccc2c1/C=C/C(=O)c1ccccc1	20.6 µM (active)	–
CCN(CC)c1ccc2cc(-c3nc(-c4cccs4)no3)c(=O)oc2c1	2.06 µM (active)	–
Oc1cccc(Nc2nc(O)c(/C=C3\C=Nc4ccccc43)s2)c1	14.6 µM (active)	–
CC(=O)c1cc(NC(=O)c2ccc(C)cc2)c(=O)oc1/C=C/N(C)C	20.6 µM (active)	–
CCS(=O)(=O)N1CCc2cc(C(=O)N3CCN(c4cccc(C(F)(F)F)c4)CC3)ccc21	–	-12.8
CN(C)c1ccc(/C=C2\Oc3ccc(C#Cc4cccc(N)c4)cc3C2=O)cc1	12.5 µM (active)	–
Cc1ccc2nc3c(cc(S(=O)(=O)c4ccccc4)c(=N)n3Cc3ccco3)c(=O)n2c1	–	-15.4
CN(C)C(=O)c1cccc(-c2cnc3c(NC=O)cc(-c4ccccc4F)cn23)c1	–	-4.66
CCOC(=O)c1cc(-c2ccccc2C)n(CC2CC(c3ccc(OC)cc3)=NO2)n1 (centres undefined)	–	6
COc1ccc(-c2csc(NC(=S)NC(=O)/C=C/c3ccco3)n2)cc1Br	7.04 µM (active)	–
CNC(=S)N/N=C/c1ccc(N2CCOCC2)s1	–	-10.3
CCc1ccc2c(c1)NC(=O)C2(C)Cc1ccccc1Cl (centres undefined)	–	-19.4
COc1cc(/C=C2\COC/C(=C\c3ccc(O)c(OC)c3)C2=O)ccc1O	14 µM (active)	–
Cc1ccc(C(=O)NCCn2c(N)c(C#N)c3nc4ccccc4nc32)cc1	23.1 µM (active)	–
c1ccc(N=NC2=NN(c3ccccc3)CS2)cc1	–	0.337
O=C1c2cccc3c(N4CCCCC4)ccc(c23)C(=O)N1CCO	15.8 µM (active)	–
C=C(/C=C/c1ccc(N(C)C)cc1)c1nc2ccccc2s1	14.6 µM (active)	–
O=S(=O)(Nc1ccc(C(O)(C(F)(F)F)C(F)(F)F)cc1)c1ccc(Cl)c2nonc12	12.5 µM (active)	–

Structure (SMILES)	Potency	max response [%]
COc1ccc(N=Cc2sc(O)c3ccccc23)cc1	8.86 µM (active)	–
CN(C)c1ccc2nc3c(=O)[nH]c(=O)nc-3n(CC(O)C(O)C(O)CO)c2c1 (centres undefined)	–	-2.88
CCOCCCNC(=O)/C(C#N)=C/c1ccc([N+](=O)[O-])o1	16.4 µM (active)	–
CN(C)c1ccc(/C=C/c2ccnc3ccccc23)cc1N	–	-19.7
Cc1nonc1NC(=O)CSc1nc2c(C)cccc2cc1C#N	18.4 µM (active)	–
COc1cc(/C=C/c2ccnc3ccccc23)ccc1N(C)C	9.2 µM (active)	–
C/C(=N\Nc1nccnc1Cl)c1ccc(Cl)c(Cl)c1	–	0.009
O=C1/C(=C/c2c[nH]c3ccccc23)CCC/C1=C\c1c[nH]c2ccccc12	16.4 µM (active)	–
COc1cc(/C=C2\SC(=Nc3cccnc3)NC2=O)cc(OC)c1OC	–	-8.17
CC1(C)Cc2c(sc3ncnc(NNC(=S)NCc4ccccc4)c23)CO1	–	-20.8
COCCNC(=S)NN=C1CCCCCC1	–	2.16
NC(=S)N/N=C/c1cccc(O)c1O	–	-21
COc1cccc(NC(=O)c2oc3ccc(S(=O)(=O)N4CCC5(CC4)OCCO5)cc3c2C)c1	–	-28.1
CCN(CC)c1ccc(C=NNc2ccc([N+](=O)[O-])cn2)cc1	–	-25.4
CCn1c(O)c(/C=N/N=C/c2ccc(OC)cc2)c2cc(C3=NNC(=O)CC3)ccc21	6.51 µM (active)	–
Nc1c(C(=O)O)sc2nc(-c3ccc(F)cc3)cc(-c3ccccc3)c12	–	-11.4
COc1ccccc1N1C(=O)c2cccc3c(C(=O)O)ccc(c23)C1=O	–	1.5
CCOC(=O)c1ccc(NC(=O)CSc2nc(-c3cccs3)cc(C(F)(F)F)c2C#N)cc1	16.4 µM (active)	–
O=c1oc2cc(O)ccc2cc1-c1nc(-c2ccc(Cl)c(Cl)c2)cs1	0.651 µM (active)	–
COc1cc(/C=C(\C#N)c2nc3ccccc3[nH]2)ccc1O	–	6
Cc1cc(C)nc(Nc2n[nH]c(COc3cccc4ccccc34)n2)n1	–	-15.5
CCCCN1C(=O)C2Cc3c([nH]c4ccccc34)CN2C1=S (centres undefined)	15.8 µM (active)	–
CCOc1c(Cl)cc(/C=N/NC(N)=S)cc1OC	–	-28.8

Structure (SMILES)	Potency	max response [%]
CC(=O)Nc1cccc(-c2ccnc3c2CC(C)(C(=O)NCc2cccs2)O3)c1 (centres undefined)	–	-24.8
COc1ccc2nc3ccccc3nc2c1NC(=O)c1ccc(Br)cc1	18.4 µM (active)	–
O=C(NCc1cccnc1)c1ccc([N+](=O)[O-])o1	–	-20.4
CN(C)c1ccc(/C=C2/C[N+](C)(C)C/C(=C/c3ccc(N(C)C)cc3)C2=O)cc1	2.59 µM (active)	–
CN1CCCc2cc(/C=C/c3ccnc4ccccc34)ccc21	4.11 µM (active)	–
CC[n+]1c(/C=C/Nc2ccccc2)oc2ccc(OC)cc21	20.6 µM (active)	–
N#C/C(=C/c1ccc(N2CCOCC2)o1)c1ccc(Cl)cc1	4.61 µM (active)	–
CCOC(=O)c1csc(NC(=O)c2cc(-c3ccccn3)nc3ccccc23)n1	–	-1.96
CN(/N=C/c1ccc(-c2ccc([N+](=O)[O-])cc2)o1)c1ccccc1	0.731 µM (active)	–
Cc1cc(N/N=C/c2ccc(O)cc2O)nc(-n2nc(C)cc2C)n1	–	2.91
Cc1ccc(C)c(NC(=O)Cn2cc(S(=O)(=O)Cc3cccc(Cl)c3)c3ccccc32)c1	8.2 µM (active)	–
CC(C)NC(=S)N/N=C/c1sc(N2CCCCC2)nc1-c1cccs1	16.4 µM (active)	–
CCOc1cc(/C=C2\N=C(SC(C)C(N)=O)N(c3ccc(OC(F)F)cc3)C2=O)ccc1O (centres undefined)	15.8 µM (active)	–
CN1CCC(OC(=O)c2cc3cc(Cl)cc(Cl)c3oc2=O)CC1	–	3.05
N#CCC(=O)N/N=C/c1ccc(N2N=C(c3ccccc3)CC2c2ccccc2)cc1 (centres undefined)	18.4 µM (active)	–
Cc1ccccc1OCC(=O)N/N=C/c1ccc(N(C)C)cc1	–	-27.7
COc1ccccc1NS(=O)(=O)c1cc([N+](=O)[O-])ccc1N/N=C/c1sc(N2CCOCC2)nc1-c1ccccc1	2.06 µM (active)	–
O=CNc1ccc2c3c(cccc13)-c1ccccc1-2	14 µM (active)	–
CCN(CC)CCCNc1ccc2ncn3c4ccc(O)cc4c(=O)c1c23	8.2 µM (active)	–
Cc1ccccc1NC(=O)c1sc2nc3c(c(-c4ccco4)c2c1N)CCC3	–	-22.7
CC(/C=C/c1ccc(N(C)C)cc1)=N\N=C(/N)SC1CC(=O)N(c2ccc(C(=O)O)cc2)C1=O (centres undefined)	–	-20.3
CCN(CC)c1nc2cc(OC)ccc2cc1C#N	–	-15.5
O=C(O)c1cccc(-c2ccc(/C=N/Nc3ccc([N+](=O)[O-])cc3)o2)c1	18.4 µM (active)	–

Structure (SMILES)	Potency	max response [%]
CC(NC(=O)/C(C#N)=C/c1ccc([N+](=O)[O-])o1)c1ccccc1 (centres undefined)	7.31 µM (active)	–
Cn1c(=O)c(N)c2c3c(c(Br)ccc31)C(=O)c1ccccc1-2	–	0.0476
CS(=O)(=O)N1N=C(c2ccccc2)CC1c1ccc2c(c1)OCO2 (centres undefined)	14 µM (active)	–
Cc1cccc2cc3c(N)c(C(=O)Nc4ccc(N5CCOCC5)cc4)sc3nc12	11.2 µM (active)	–
CNc1ccc(/C=C/c2ccnc3ccccc23)cc1	14.6 µM (active)	–
CCOc1ncccc1C(=O)NCc1ccc(OC)cc1	–	-24.5
COc1ccc(-n2c(O)c(/C=N/NS(=O)(=O)c3cc(C)ccc3C)c3ccccc3c2=O)cc1OC	14.6 µM (active)	–
O=C(NC(=S)Nc1ccccc1N1CCCCC1)c1ccccc1	–	-2.38
O=C(Cn1ncc(Cl)c(Cl)c1=O)NCC1CCCCC1	15.8 µM (active)	–
C=CCOC(=O)C1=C(C)Nc2nnnn2C1c1cccs1 (centres undefined)	–	-1.29
CCCC(=O)NC(c1ccc(OC)cc1)c1ccc2cccnc2c1O (centres undefined)	–	0.49
CCCN1C(=O)S/C(=C\c2ccc(N3CCOCC3)o2)C1=O	2.8 µM (active)	–
CC(=O)N/N=C/c1cc(C(C)(C)C)cc(/C=N/NC(C)=O)c1O	23.1 µM (active)	–
Cc1ccc(-c2ccc(/C=N/NC(N)=S)o2)cc1	–	-8.18
Cc1ccc(-c2nc3ncccc3o2)cc1NC(=O)c1ccc([N+](=O)[O-])o1	–	-17.2
COc1ccc2c(c1)c(/C=C/c1cc[n+](C)cc1)cn2C	2.23 µM (active)	–
Cn1nnnc1SCc1nc2scc(-c3ccc(Cl)cc3)c2c(=O)[nH]1	–	-13.9
COc1cccc2nccc(/C=C/c3ccc(N(C)C)cc3)c12	20.6 µM (active)	–
COc1ccc2c(Cl)c(C(=O)N/N=C3\CCCC(=O)C3)sc2c1	14 µM (active)	–
CC(C)NC(=S)N/N=C1\CCCCc2ccccc21	–	2.14
